Among all 1,600 compounds or so, fewer than 10 were called active. Another 48% or so got no clear call; they are omitted.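 Rule for the calls: active = Normal-ribosome green reporter loss at least double humanized-ribosome red reporter loss, with overall culture growth inhibition under a set limit; inconclusive = no clear call, values can overlap the other calls; inactive = the rest.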 These entries were drawn from the full list. Entries with a potency or affinity are not part of this list.

A short description of the test: E. coli growth inhibition, wild-type GFP versus H38 humanized RFP strain – H38 mutant RFP vs wild-type GFP, cherry-pick, dose response (AID 977630). The note with it: mixed culture, 24 h; series mostly up to 50 µM.
For `CC(C)(C)NC(=O)C(c1ccncc1)N(Cc1ccc(F)cc1)C(=O)c1ccc(-c2ccccc2)[nH]1` (centres undefined), the outcome was inactive.
The same measure for `Cc1ccc(C(=O)C2Oc3ccccc3C3CC(c4ccc(C)cc4)=NN23)cc1` (centres undefined): “inactive”; for `Cc1nc(N2CCC(C)CC2)c(C#N)c(C)c1[N+](=O)[O-]`: “inactive”.
For `Cc1cc(NC(=O)CCN2C(=O)C3C4C=CC(C4)C3C2=O)ccc1Br` (centres undefined), the call was inactive.
With `CCOc1ccc2[nH]c3c(NCCN(C)C)ncnc3c2c1`, the outcome was inactive.
With `Cc1ccc(S(=O)(=O)N(C(=O)c2ccncc2)c2ccc(OC(=O)c3ccncc3)cc2)c(C)c1`, the molecule was called inactive.
Regarding `COc1ccc(C(NC(=O)C2CCN(CCOc3ccc(Cl)cc3Cl)CC2)c2ccccc2C)cn1` (centres undefined), the molecule was called inactive.
For `COc1cccc(-c2ccc(NC(=O)C3CCCN(Cc4cnn(C(C)C)c4)C3)cc2)c1` (centres undefined), the outcome was inactive.
In the case of `Cc1cccc(NC(=O)c2c(C)nn(-c3ccccc3)c2Cl)c1`, the result was inactive.
As for `CC(C)Oc1cccc(C(=O)C2CCCN(C(=O)c3cc(C(F)(F)F)[nH]n3)C2)c1` (centres undefined), the molecule was called inactive.
In the case of `Cc1ccccc1-c1nc(CS(=O)(=O)CC(=O)N2CCCCC2)c(C)o1`, the result was inactive.
The result for `COc1cccc(NC(=O)C(c2ccccc2)N2CCN(c3ccccn3)CC2)c1` (centres undefined) reads “inactive”; that for `COC(=O)c1ccc2nc(-c3ccc(F)cc3)c(Cc3cccc(F)c3)n2c1`, “inactive”.
The result for `COc1ccc(-c2nn(-c3ccccc3C)cc2CNCc2cccnc2)cc1F` reads “inactive”; that for `CC1CCc2c(sc3ncn4c(SCC(=O)NCc5ccco5)nnc4c23)C1` (centres undefined), “inactive”; that for `CC1CN(CC(=O)Nc2nc3ccccc3s2)CC(C)O1` (centres undefined), “inactive”.
Turning to `O=S(=O)(Nc1ccccc1N1CCCCC1)c1cccs1`, the call was inactive.
The same measure for `Cc1ccn2cc(-c3cccc(NC(=O)c4cccs4)c3)nc2c1`: “inactive”; for `O=S(=O)(Cc1ccc(Cl)cc1)N1CCN(Cc2ccc3c(c2)OCO3)CC1`: “inactive”; for `Cc1cccc(NS(=O)(=O)c2cc3c(cc2C)NC(=O)CO3)c1`: “inactive”.
Regarding `O=C(CSCc1c(Cl)cccc1Cl)NCc1ccccn1`, the call was inactive.
As for `Cc1cccc(N2CCN(Cc3nc(-c4ccc(F)cc4F)oc3C)CC2)n1`, the outcome was inactive.
In the case of `CCNc1nc(N)c(C(=O)C23CC4CC(CC(C4)C2)C3)s1`, the molecule was called inactive.
The same measure for `CNC(=O)c1sc(-c2ccccn2)nc1C`: “inactive”; for `Cc1cc(C)c(OCCN(C)Cc2ccccc2)c(Br)c1`: “inactive”; for `O=C(Nc1cc(S(=O)(=O)N2CCCCC2)ccc1N1CCCCC1)C1CC1`: “inactive”.
The result for `CCCCNC(=O)c1c(N)[nH]c(C(=O)c2ccccc2)c1-c1ccccn1` reads “inactive”.
Regarding `Cc1nn(S(=O)(=O)c2ccc(Cl)cc2)c(C)c1Sc1ccc([N+](=O)[O-])cc1`, the outcome was inactive.
The result for `Cc1cccc(NC(=O)c2sc3nc(-c4ccccc4)cn3c2C)n1` reads “inactive”.
